# Unmarked numbers belong to inactive results. Records with an inconclusive call do not appear. A call without a number means that no potency is given here. The source made the active and inactive calls. Unless noted, calls follow the shape of the dose curve; as a rule, active = well fitted curve in the direction sought with a large enough effect in the repeat runs; inconclusive = weak or mixed curves; inactive = no such curve, though single readings can be large; an effect the other way counts as inactive or inconclusive.
# Assays:
# [1] = qHTS assay to identify small molecule agonists of the hypoxia (HIF-1) signaling pathway - cell viability counter screen (AID 1224844; calls by dose curve; also: nearly all actives have a fitted effect of over 50% in size); details: HRE-bla ME-180 viability, CellTiter-Glo luminescence, 17 h; series mostly up to 76.8 µM
# Summary of the method: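 Cytotoxicity was measured in parallel with the HRE-driven beta-lactamase readout: after 17 hrs of compound exposure at 37C, HRE-bla ME-180 cells received CellTiter-Glo and luminescence was recorded 30 min later.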
# [2] = qHTS assay to identify small molecule agonists of H2AX (AID 1224845; active = well fitted activation curve with a large enough effect in the signal ratio in the repeat runs, not every such curve was filed as active; the % refers to the signal ratio; also: potency is read from the fitted curve at half-maximal effect); details: CHO-K1 phospho-H2AX Ser139 HTRF, 3 h; series mostly up to 154 µM
# Summary of the method: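 Wild-type CHO-K1 cells, plated overnight, exposed 3hr at 37C to 15 concentrations (0.76% DMSO final). Lysed, then HTRF anti-pH2AX (S139) cryptate and anti-H2AX-d2 antibodies, 24 hr room temperature; 665/620 nm emission read.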
# [3] = qHTS assay to identify small molecule agonists of the hypoxia (HIF-1) signaling pathway (AID 1224846; active = well fitted activation curve with a large enough effect in the signal ratio in the repeat runs, not every such curve was filed as active; the % refers to the signal ratio); details: HRE-bla ME-180 cells, beta-lactamase ratio, 17 h; series mostly up to 76.8 µM
# Summary of the method: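 Compounds from the Tox21 10K library, dissolved in DMSO, are tested for induction of a hypoxia response element–controlled beta-lactamase reporter in ME-180 cells. Exposure lasts 17 hrs at 37C after a 5 hr settling period, followed by CCF4-AM FRET substrate.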
# [4] = qHTS assay to identify small molecule agonists of H2AX - cell viability counter screen (AID 1224847; calls by dose curve; also: top concentration of the series differs between compounds; nearly all actives have a fitted effect of over 30% in size); details: CHO-K1 viability, CellTiter-Glo luminescence, 3 h; series mostly up to 154 µM
# Summary of the method: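 Wild-type CHO-K1 cells (10% FBS medium) were plated overnight at 37C, exposed to compounds at 15 concentrations for 3 hr at 37C (0.76% DMSO final), and viability was read as CellTiter-Glo luminescence after 30 min at room temperature.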
# [5] = qHTS RealTime-Glo MT Cell Viability Assay in HepG2 cells - 24 hour (AID 1224867); details: RealTime-Glo luminescence; series mostly up to 76.8 µM; also: nearly all actives have a fitted effect of over 50% in size
# Summary of the method: (§1)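 Tox21 10K library screened in qHTS format on HepG2 cells carrying RealTime-Glo reagents. Compounds were added after a 5 h preincubation, and the luminescent signal from continuous culture was measured repeatedly during 40 h treatment.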
# [6] = qHTS RealTime-Glo MT Cell Viability Assay in HEK293 cells - 32 hour (AID 1224868); details: RealTime-Glo luminescence; series mostly up to 76.8 µM; also: nearly all actives have a fitted effect of over 50% in size; also: potency is read from the fitted curve at half-maximal effect
# Summary of the method: (§2)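 Luminescence generated by NanoLuc from substrate produced by living HEK293 cells served as the viability signal. Each value reflects the reading at its stated time point during continuous 40 h compound exposure at 37 C.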
# [7] = A CellTox Green Cytotoxicity Assay to monitor cytotoxicity in HEK293 cells - 0 hour (AID 1224869); details: CellTox Green fluorescence; series mostly up to 76.8 µM; also: nearly all actives have a fitted effect of over 50% in size
# Summary of the method: (§3)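 Cells (HEK293, 600/well) and dye reagent are dispensed together. After 5 h at 37 C, 23 nL compound is pinned in. Plates stay at 37 C for 40 h with fluorescence read at 0h, 8h, 16h, 24h, 32h and 40h.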
# [8] = qHTS RealTime-Glo MT Cell Viability Assay in HepG2 cells - 40 hour (AID 1224870); details: RealTime-Glo luminescence; series mostly up to 76.8 µM; also: nearly all actives have a fitted effect of over 50% in size; also: potency is read from the fitted curve at half-maximal effect
# Summary of the method: (§4)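 HepG2 cells (600/well) mixed with RealTime-Glo MT reagent, settled 5 h at 37 C/5% CO2 before compound addition. Nonlytic NanoLuc luminescence from viable-cell prosubstrate reduction read repeatedly during 40 h treatment at 37 C.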
# [9] = A CellTox Green Cytotoxicity Assay to monitor cytotoxicity in HEK293 cells - 40 hour (AID 1224871); details: CellTox Green fluorescence; series mostly up to 76.8 µM; also: nearly all actives have a fitted effect of over 45% in size
# Summary of the method: as §3
# [10] = qHTS RealTime-Glo MT Cell Viability Assay in HEK293 cells - 16 hour (AID 1224872); details: RealTime-Glo luminescence; series mostly up to 76.8 µM
# Summary of the method: as §2
# [11] = qHTS RealTime-Glo MT Cell Viability Assay in HepG2 cells - 8 hour (AID 1224873); details: RealTime-Glo luminescence; series mostly up to 76.8 µM; also: nearly all actives have a fitted effect of over 55% in size
# Summary of the method: as §4
# [12] = qHTS RealTime-Glo MT Cell Viability Assay in HEK293 cells - 40 hour (AID 1224874); details: RealTime-Glo luminescence; max response: active compounds read low; also: nearly all actives have a fitted effect of over 50% in size; also: potency is read from the fitted curve at half-maximal effect
# Summary of the method: (§5)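 Real-time viability in HEK293: signal arises when living cells convert a prosubstrate for NanoLuc in the medium, so luminescence tracks viable cell number. Compound (23 nL, DMSO) added 5 h post-seeding; kinetic reads at 0–40 h, 37 C.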
# [13] = A CellTox Green Cytotoxicity Assay to monitor cytotoxicity in HEK293 cells - 24 hour (AID 1224875); details: CellTox Green fluorescence; series mostly up to 76.8 µM; also: nearly all actives have a fitted effect of over 45% in size
# Summary of the method: as §3
# [14] = A CellTox Green Cytotoxicity Assay to monitor cytotoxicity in HepG2 cells - 16 hour (AID 1224876); details: CellTox Green fluorescence; series mostly up to 76.8 µM; also: nearly all actives have a fitted effect of over 45% in size
# Summary of the method: (§6)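 Cells and non-lytic dye reagent are dispensed together (600 HepG2 cells/well) and incubated 5 h before DMSO compound transfer. Kinetic fluorescence is then recorded in the same wells during 40 h at 37 C.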
# [15] = A CellTox Green Cytotoxicity Assay to monitor cytotoxicity in HepG2 cells - 24 hour (AID 1224878); details: CellTox Green fluorescence; series mostly up to 76.8 µM; also: nearly all actives have a fitted effect of over 45% in size
# Summary of the method: as §6
# [16] = qHTS RealTime-Glo MT Cell Viability Assay in HEK293 cells - 0 hour (AID 1224880); details: RealTime-Glo luminescence; series mostly up to 76.8 µM
# Summary of the method: as §5
# [17] = qHTS RealTime-Glo MT Cell Viability Assay in HepG2 cells - 32 hour (AID 1224877); details: RealTime-Glo luminescence; series mostly up to 76.8 µM; also: nearly all actives have a fitted effect of over 55% in size
# Summary of the method: as §1
# [18] = A CellTox Green Cytotoxicity Assay to monitor cytotoxicity in HepG2 cells - 40 hour (AID 1224879); details: CellTox Green fluorescence; series mostly up to 76.8 µM; also: nearly all actives have a fitted effect of over 40% in size
# Summary of the method: as §6
# [19] = qHTS assay to identify small molecule agonists of the estrogen related receptor (ERR) signaling pathway from Tox21 library (AID 1224849; calls by dose curve; also: nearly all actives have a fitted effect of over 15% in size); details: ERR reporter cell line, ONE-Glo luciferase, 18 h; at 92.4 µM (top of the series)
# Summary of the method: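 Cells carrying the ERR reporter were plated and allowed to settle for 6 h, exposed to library compounds for 18 h at 37 C, then lysed with ONE-Glo and luminescence measured.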
SMILES,Potency [1],Potency [2],outcome [3],Potency [4],Potency [5],Potency [6],Potency [7],Potency [8],Potency [9],Potency [10],Potency [11],max response [12] [%],Potency [13],Potency [14],Potency [15],outcome [16],Potency [17],Potency [18],"activity change, positive = activation [19] [%]",Potency [12]
CC(CC(C(N)=O)(c1ccccc1)c1ccccc1)N(C)C (centres undefined),inactive,inactive,inactive,inactive,inactive,inactive,inactive,inactive,inactive,inactive,inactive,3.65,inactive,inactive,inactive,inactive,–,–,–,–
CCOc1cccc(C2(N3CCN(c4ccccc4)CC3)CCC(C)CC2)c1 (centres undefined),inactive,inactive,inactive,inactive,inactive,inactive,inactive,inactive,inactive,inactive,inactive,-7.17,inactive,inactive,inactive,inactive,inactive,inactive,–,–
C1CCNCC1,inactive,inactive,inactive,inactive,inactive,inactive,inactive,inactive,inactive,inactive,inactive,0.2,inactive,inactive,inactive,inactive,–,–,–,–
CCC(C)Cl (centres undefined),inactive,inactive,inactive,inactive,inactive,inactive,inactive,inactive,inactive,inactive,inactive,9.33,inactive,inactive,inactive,inactive,inactive,inactive,–,–
CC[N+]1(CCOC(=O)C(O)(c2ccccc2)c2ccccc2)CCCCC1,inactive,inactive,inactive,inactive,inactive,inactive,inactive,inactive,inactive,inactive,inactive,4.06,inactive,inactive,inactive,inactive,–,inactive,–,–
FC(F)OC(F)(F)C(F)Cl (centres undefined),inactive,inactive,inactive,inactive,inactive,inactive,inactive,inactive,inactive,inactive,inactive,8.01,inactive,inactive,inactive,inactive,inactive,inactive,–,–
C=CC(C)(CCC=C(C)C)OC(=O)c1ccccc1N (centres undefined),inactive,inactive,inactive,inactive,inactive,inactive,inactive,inactive,inactive,inactive,inactive,-1.39,inactive,inactive,inactive,inactive,inactive,–,–,–
CCCN(CCC)c1c([N+](=O)[O-])cc(C(C)C)cc1[N+](=O)[O-],inactive,inactive,inactive,inactive,inactive,inactive,inactive,inactive,inactive,inactive,inactive,9.58,inactive,inactive,inactive,inactive,inactive,–,–,–
COC(=O)C1(O)c2ccccc2-c2ccccc21,inactive,inactive,inactive,inactive,inactive,inactive,inactive,inactive,inactive,inactive,inactive,-22.2,inactive,inactive,inactive,inactive,inactive,inactive,–,–
COc1cc(CC#N)cc(OC)c1OC,inactive,inactive,inactive,inactive,inactive,inactive,inactive,inactive,inactive,inactive,inactive,0.767,inactive,inactive,inactive,inactive,inactive,–,–,–
CN(C)C(=O)Nc1cccc(OC(=O)NC(C)(C)C)c1,inactive,inactive,inactive,inactive,inactive,inactive,inactive,inactive,inactive,inactive,inactive,-14.3,inactive,inactive,inactive,inactive,inactive,inactive,-15.7,–
CCCCC(CC)CO[N+](=O)[O-] (centres undefined),inactive,inactive,inactive,inactive,inactive,inactive,inactive,inactive,inactive,inactive,inactive,-1.82,inactive,inactive,inactive,inactive,–,inactive,–,–
Cc1nc2ccccc2c(=O)n1-c1ccccc1Cl,inactive,27.8 µM (active),inactive,inactive,–,21.4 µM (active),inactive,inactive,inactive,–,–,–,inactive,inactive,inactive,inactive,inactive,inactive,-29.9,21.4 µM (active)
C[N+](C)(C)CCOC(=O)C(O)(c1ccccc1)c1ccccc1,inactive,inactive,inactive,inactive,inactive,inactive,inactive,23.9 µM (active),inactive,inactive,inactive,0.291,inactive,inactive,inactive,inactive,–,–,–,–
CCCCCCCCCCCCCCCl,inactive,inactive,inactive,inactive,inactive,inactive,inactive,inactive,inactive,inactive,inactive,1.34,inactive,inactive,inactive,inactive,inactive,–,–,–
CN(C1CCCCC1)C1CCCCC1,inactive,inactive,inactive,inactive,inactive,inactive,inactive,inactive,inactive,inactive,inactive,-2.03,inactive,inactive,inactive,inactive,inactive,–,–,–
